IL-1B inflam inh = inhibitors of inflammasome signaling (IL-1 beta secretion). AID 743279. 360,000 compounds, 4.7% hits. activity change, % at 57.5 µM. THP-1 LPS/ATP IL-1B secretion, AlphaLISA, 16 h; active compounds read low; in the data active = activity change below about -50%; inconclusive = mostly about -30% to -49%
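Secreted IL-1B measured by AlphaLISA bead assay after 16 h compound exposure of THP-1 cells; compounds (final up to 57.5 uM) added 1 h before LPS (250 ng/mL) and ATP (1.25 mM) stimulation; lower signal means less secretion.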
HT1080-NT tox = kills 2HG-producing HT-1080-NT fibrosarcoma cells; HT-1080-NT fibrosarcoma viability, CellTiter-Glo ATP luminescence, 48 h; Potency, µM (doses to about 46.1 µM), inactives show at the highest dose activity, negative = less viability, usual class: cytotoxic; 360,000 compounds, 1.6% hits; AID 686970;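 also: NT is the 2HG producing partner of a matched IDH1 knockdown line; potency is read from the fitted curve at half-maximal effect; 0% = DMSO-treated cells and -100% = media-only wells without cells; nearly all actives have a fitted effect of over 55% in size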
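Viability of the 2HG-overproducing fibrosarcoma line after 48 hours of compound exposure at 37 degrees C was determined by luminescence with CellTiter-Glo, and concentration-effect curves were then fitted and categorized.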
TDP1 cell noCPT = qHTS for Inhibitors of human tyrosyl-DNA phosphodiesterase 1 (TDP1): qHTS in cells in absence of CPT; Potency, µM (doses to about 46.2 µM), for inactives: top-dose activity change, negative = growth inhibition, actives largely listed as inhibitors; DT40 Tdp1-/- hTDP1 cells, no CPT, ATP luminescence, 48 h; 420,000 compounds, 15% hits; also: potency is read from the fitted curve at half-maximal effect; nearly all actives have a fitted effect of over 55% in size
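Readout: luminescence from CellTiter-Glo after 30 min in the dark at RT. Cells: DT40 Tdp1-/- with stable hTDP1, 400/well. Exposure: compounds alone, ≥48 hr, 37 °C.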
HT1080 IDH1KD tx = toxicity to HT-1080 IDH1 knockdown cells (counter line); 360,000 compounds, 2% hits; HT-1080 IDH1 knockdown viability, ATP luminescence, 48 h; Potency, µM (series often up to 46.1 µM), without a hit: at the highest dose activity, negative = toxicity, most hits filed as cytotoxic; AID 686971;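 also: potency is read from the fitted curve at half-maximal effect; 0% = DMSO wells and -100% = cell-free medium wells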
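Knockdown cells (IDH1KD HT-1080) received compounds 2 h after plating at 750 cells/well and were kept 48 h at 37 °C in 5% FBS RPMI. A CellTiter-Glo luminescence read gave % activity for curve fitting.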
TDP1 cell CPT = DT40-hTDP1 cell growth loss with CPT. chicken DT40 Tdp1-/-;hTDP1 cells + 20 nM CPT, ATP luminescence, 48 h. Potency, µM (series often up to 46.2 µM), inactives show at the top dose activity change, negative = growth inhibition, actives largely listed as inhibitors. 420,000 compounds, 12% hits; also: potency is read from the fitted curve at half-maximal effect; nearly all actives have a fitted effect of over 55% in size
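Cell growth measured by CellTiter-Glo luminescence after a minimum 48 h, 37 C compound exposure with 20 nM CPT in Tdp1-knockout DT40 cells stably expressing hTDP1, seeded 400/well; qHTS titration format.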
An asterisk follows results filed as active; ? = inconclusive; · = no result shown; [ ] = dose if it differs, or a comment. An excerpt weighted towards active compounds, which were near 19% of everything screened. Unless noted, calls follow the shape of the dose curve; as a rule, active = well fitted curve in the direction sought with a large enough effect; inconclusive = small, poorly fitted or top-dose-only effect, or another doubt; inactive = no such curve, though single readings can be large; an effect the other way counts as inactive or inconclusive. Unless noted, % is scaled to controls: 0 for no effect and ±100 for the full control effect.

SMILES	IL-1B inflam inh	HT1080-NT tox	TDP1 cell noCPT	HT1080 IDH1KD tx	TDP1 cell CPT
COc1ccc(NC(=O)c2ccco2)cc1NC(=O)c1c(F)c(F)c(OC)c(F)c1F	-5	-7%	4%	-8%	10%
O=C(c1ccccc1F)N(Cc1cc2cc3c(cc2nc1N1CCOCC1)CCC3)CC1CCCO1 (centres undefined)	·	·	?	·	-10%[9.04 µM]
CCOc1ccc2[nH]c(C)cc(=O)c2c1	54	6%	-26%	-1%	?
O=C(NCc1ccccc1)c1cc(C2CCCCN2C(=O)OCCF)on1 (centres undefined)	3	1%	-10%	8%	1%
Cc1ccc(-n2nc(C)c3c(C)c(CCC(=O)NCCCOC(C)C)c(C)nc32)cc1	20	-5%	?	-2%	23µM*
CC1(Cc2cc(Cl)ccc2C(F)(F)F)C(=O)Nc2c(Cl)cccc21 (centres undefined)	18	?	13µM*	?	?
Nc1nn2c(-c3ccccc3)cc(=O)[nH]c2c1N=Nc1ccc(Br)cc1	6	-6%	16µM*	-2%	?
Cc1ccccc1NC(=O)CCC(=O)N/N=C/c1ccncc1	-12	6%	13%	0%	-11%
COc1ccccc1C(O)c1ncc(-c2cccc3ccccc23)[nH]1 (centres undefined)	-18	-17%	?	-6%	?
CN(C)S(=O)(=O)c1cccc(NC(=O)CNc2cccc(S(=O)(=O)N3CCCCC3)c2)c1	13	-11%	21µM*	-16%	?
CCOCCC(=O)Nc1ccc2c(c1)c(=O)n(C)n2CC=C(C)C	-13	?	2.9µM*	?	5.2µM*
Cc1cc(C)c2cc(C#N)c(SCC(=O)NCc3ccco3)nc2c1	1	-2%	18µM*	-6%	18µM*
O=C(NC(=S)Nc1ccc(Oc2ccc(Cl)cc2)cc1)c1ccccc1	12	-10%	21µM*	?	?
c1ccc(-c2nc3ccccc3[nH]2)nc1	-9	-11%	16µM*	-21%	?
CCC[N+]1(CC#CC(O)(c2ccccc2)C2CCCCC2)CCCCC1 (centres undefined)	-14	7%	?	10%	-27%
Cc1ccc(-n2cc(-c3ccccc3)c3c(N4CCC(C)CC4)ncnc32)cc1Cl	·	·	-12%	·	1%
Cc1ccccc1-c1nc2c3c(-c4ccccc4)c(-c4ccccc4)oc3ncn2n1	·	·	-7%	·	4%
O=C(CCC(=O)N1CCSc2ccccc21)NCCc1ccccc1	-12	-5%	-25%	-3%	3%
COc1cc(S(=O)(=O)Nc2ccc(C)cc2)ccc1NC(=O)c1ccncc1	10	-4%	?	-3%	?
O=C(Cn1ncc(Cl)c(Cl)c1=O)NC(=O)NC1CCCCC1	-103*	?	2.9µM*	6.5µM*	2.9µM*
CC(C)n1cnc2c(Nc3cccc(Cl)c3)nc(NCCCO)nc21	-95*	-14%	16µM*	?	21µM*
COc1cc(OC)c2cc(C(=O)N[C@@H](Cc3ccccc3)C(=O)O)n(C)c2c1	18	10%	11%	4%	18%
CC(C)CC(COCc1ccc(Cl)cc1)N1CCN(C(=O)c2cccc(C(F)(F)F)c2)CCC1=O (centres undefined)	-24	0%	21µM*	-6%	16µM*
c1ccc2nc(-c3nc4ccccc4o3)ccc2c1	-3	10µM*	?	13µM*	14µM*
CCOc1ccc(/C=N/NC(=O)CSc2n[nH]c(=O)[nH]c2=O)cc1OC	7	1%	-7%	3%	-4%
SMILES	IL-1B inflam inh	HT1080-NT tox	TDP1 cell noCPT	HT1080 IDH1KD tx	TDP1 cell CPT
CCCCN(C)c1c(C)nc2ccc(C(=O)Nc3cc(-c4ccccc4)ccc3OC)cn12	?	?	16µM*	?	13µM*
CCn1c(C(=O)Nc2ccccc2C(=O)OC)cc2sc(Cl)cc21	·	·	-16%	·	0%
O=C(Cc1cccs1)Nc1cccc(C(=O)Nc2ccco2)c1	-20	?	?	11µM*	-7%
O=C(CSc1nc2sc3c(c2c(=O)n1-c1ccccc1)CCCC3)NCc1ccco1	-3	-5%	?	-2%	15µM*
COc1cc(CN(C(=O)COc2ccc(Cl)c(C)c2)c2ccccn2)cc(OC)c1OC	·	·	10µM*	·	12µM*
CCc1cccc(NC(=O)CCS(=O)(=O)c2ccc(Br)cc2)c1	23	13%	29µM*	9%	23µM*
S=c1[nH]nc(-c2cc(-c3ccccc3)n[nH]2)n1/N=C/c1ccccc1	0	17%	-12%	1%	?
COc1ccc(CCNC(=O)CN(c2ccccc2OC)S(=O)(=O)c2ccc(C)cc2)cc1	-51*	-13%	23µM*	-11%	21µM*
O=C(CSc1nc(-c2cccs2)cc(C(F)(F)F)n1)Nc1cc(OCC(F)(F)F)cc([N+](=O)[O-])c1	11	?	18µM*	16µM*	?
COC(=O)/C=C/c1ccc(C(=O)NCC(=O)N[C@@H](CCC(=O)OC)C(=O)N[C@@H](CC(C)C)C(N)=O)cc1	·	·	2%	·	-8%
COc1cc(/C=C(/C(=O)c2cccs2)c2nc3ccccc3[nH]2)cc(OC)c1O	-98*	?	16µM*	?	?
COc1ccc(-c2cc3nc4c(c(N5CCC6(CC5)OCCO6)n3n2)CCC4)cc1	-13	-3%	26µM*	-4%	13µM*
O=C(CSc1ncnc2c1oc1ccccc12)N1CCN(c2ccccc2)CC1	46	5%	29µM*	2%	?
CCOC(=O)C1=CCN(S(=O)(=O)c2ccccc2)C1c1ccc(C)cc1 (centres undefined)	19	1%	-27%	0%	-2%
Cn1cnnc1SCC(=O)Nc1ccc(Cl)c(S(=O)(=O)N2CCOCC2)c1	0	4%	1%	-1%	-3%
CN(C)c1cccc(/C=C(\C#N)c2ccccc2)c1	-5	?	2.3µM*	3.3µM*	2.9µM*
Cc1ccc(-c2nc3ncccc3o2)cc1NC(=O)COc1ccc(C(C)C)cc1	·	·	16µM*	·	?
O=C(c1ccco1)N(CCC(c1ccccc1)c1ccco1)Cc1ccccc1 (centres undefined)	-8	-16%	?	-2%	?
CC(C)NC(=O)CSc1nc(Cc2ccccc2)nc2ccccc12	-70*	0%	?	-14%	?
O=C(CCCN1C(=O)/C(=C/c2cccs2)SC1=S)NNC(=O)c1ccc(F)cc1	0	-18%	?	-16%	26µM*
C#CCOCCOCCOCCNc1nc(N2CCOCC2)nc(N2CCN(C(=O)CCCCCCCCCCNC(=O)Cn3cc(CCCCCN)nn3)CC2)n1	-28	3%	-17%	-3%	1%
